Source: PubChem (several laboratories)
A selection: hits, their analogues and other compounds. The true share with any hit is near 3%.
pPAFAH FP inh = pPAFAH (human) enzyme inhibition; Q13093; recombinant pPAFAH, FP-rhodamine probe fluorescence polarization; inhibition, % at 3.39 µM; 330,000 compounds, 1.5% hits;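 active = inhibition above the mean inhibition across the screen plus 3 SD, cut at about 25% in these data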;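 also: inhibitors block binding of the rhodamine activity-based probe so polarization drops; 0% = enzyme with DMSO and 100% = wells lacking pPAFAH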
Target sequence (Q13093 whole entry, looked up): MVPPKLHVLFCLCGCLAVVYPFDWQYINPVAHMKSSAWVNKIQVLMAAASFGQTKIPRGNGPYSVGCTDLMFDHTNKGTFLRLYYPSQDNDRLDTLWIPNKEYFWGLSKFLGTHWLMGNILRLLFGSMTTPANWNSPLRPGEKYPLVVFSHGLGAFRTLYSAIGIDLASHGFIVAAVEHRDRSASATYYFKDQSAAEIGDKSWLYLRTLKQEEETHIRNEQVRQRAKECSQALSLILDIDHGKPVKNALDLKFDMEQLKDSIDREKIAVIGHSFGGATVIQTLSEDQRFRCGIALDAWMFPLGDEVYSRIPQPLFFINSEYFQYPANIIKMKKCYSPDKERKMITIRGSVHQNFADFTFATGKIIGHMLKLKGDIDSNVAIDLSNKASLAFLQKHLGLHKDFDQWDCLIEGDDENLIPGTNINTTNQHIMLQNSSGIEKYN
DAGLB inh = blocks human DAGLB lipase activity; 340,000 compounds, 0.059% hits; HEK293T DAGLB membrane lysate, EnzChek fluorogenic substrate; Q8NCG7; inhibition, % at 5.17 µM; AID 504411; in the data active = inhibition above about 34%;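 also: 0% = enzyme with vehicle and 100% = wells lacking enzyme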
PAFAH1B3 FP inh = PAFAH1B3 (human) inhibition | Q15102 | 340,000 compounds, 0.28% hits | recombinant PAFAH1B3, FP-rhodamine probe, fluorescence polarization | inhibition, % at 3.39 µM;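 active = inhibition above the screen-wide average of all tested compounds plus 3 SD, cut at about 25% in these data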;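 also: 0% = enzyme with DMSO only and 100% = wells lacking PAFAH1B3 protein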
Target sequence (Q15102 whole entry, looked up): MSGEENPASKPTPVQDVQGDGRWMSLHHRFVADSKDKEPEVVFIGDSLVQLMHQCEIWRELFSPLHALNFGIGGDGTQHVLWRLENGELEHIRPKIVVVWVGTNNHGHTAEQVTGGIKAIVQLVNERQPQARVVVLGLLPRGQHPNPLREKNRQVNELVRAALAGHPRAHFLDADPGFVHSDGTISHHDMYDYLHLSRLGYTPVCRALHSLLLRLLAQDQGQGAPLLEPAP
PAFAH2 inh = PAFAH2 (human) inhibition | Q99487 | recombinant PAFAH2, FP-rhodamine activity probe, fluorescence polarization | inhibition, % at 3.39 µM | 340,000 compounds, 0.99% hits;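 active = inhibition above the mean over all tested compounds plus 3 SD, cut at about 30% in these data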;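 also: inhibitors block probe labeling of enzyme so polarization drops; 0% = enzyme with DMSO and 100% = wells lacking PAFAH2 protein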
ATG4B inh = ATG4B (human) cysteine protease inhibition. inhibition, % at 8.33 µM. ATG4B cleavage of LC3-PLA2, NBD-HPC fluorescence, 1 h. 340,000 compounds, 0.51% hits. Q9Y4P1; in the data active = inhibition above about 40%
PAFAH1B2 inh = inhibitors of human PAFAH1B2; AID 492953; 340,000 compounds, 1.2% hits; recombinant PAFAH1B2, FP-rhodamine activity probe, fluorescence polarization; inhibition, % at 3.39 µM; P68402;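 active = inhibition above the mean of all tested compounds plus 3 SD, cut at about 24% in these data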;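 also: 0% = enzyme with DMSO and 100% = wells lacking PAFAH1B2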
Active calls of the source: *; . = no result shown; + = active, no number.

SMILES | pPAFAH FP inh | DAGLB inh | PAFAH1B3 FP inh | PAFAH2 inh | ATG4B inh | PAFAH1B2 inh
CCOc1ncccc1C(=O)OCC(=O)NCc1ccc(C(=O)OC)cc1 | -3.9 | -0.2 | 1.1 | 5.8 | -9.2 | 0.7
CC1CN(S(=O)(=O)c2cccc(C(=O)OCC(=O)Nc3ccc4c(c3)OCO4)c2)CC(C)O1 (stereo not drawn) | 11.3 | -1.1 | 1.3 | 67.1* | -13.9 | -0.3
COc1cccc2c1C(=O)c1c(O)c3c(c(O)c1C2=O)C[C@](O)(C(C)=O)C[C@H]3O[C@@H]1C[C@@H](N)[C@@H](O)[C@@H](C)O1 | 56.9* | -9.7 | 43.2* | 51.0* | -19.9 | 48.6*
CSc1ccc(C(c2c(C(=O)O)[nH]c3ccccc23)c2c(C(=O)O)[nH]c3ccccc23)cc1 | 29.0* | 6.3 | 6.2 | 26.9 | 20.6 | 61.7*
NC(CO)C(=O)NNCc1ccc(O)c(O)c1O (stereo not drawn) | 27.6* | 0.2 | 19.0 | 8.1 | 2.0 | 5.8
CC(C)(C)[C@@H]1COC(=O)[C@@H](Cc2ccc(F)cc2)C/C=C\C[C@H](CC(=O)N(CCO)Cc2ccccc2)C(=O)N1 | 6.5 | -3.3 | 7.2 | 2.7 | -16.0 | 6.6
CN1CCN(C(=O)OCCOCCOC(=O)N2CCN(C)CC2)CC1 | . | -1.2 | 2.9 | 0.5 | -5.8 | 5.1
COc1ccc(OC)c(C(=O)COC(=O)COc2ccccc2)c1 | 4.3 | -8.8 | 7.4 | 3.2 | 2.2 | 1.9
N#CC1=C2N=C(N)c3c(sc4c3CCCCC4)N2C2=C(C(=O)CCC2)C1c1ccccc1 (stereo not drawn) | 30.1* | 9.7 | 11.6 | 12.0 | -9.8 | 7.3
COc1ccc(CNC(=O)COC(=O)c2ccc3ncsc3c2)cc1OC | 3.1 | -3.5 | -1.1 | 1.7 | 3.8 | 4.4
O=C(Nc1cc(S(=O)(=O)N2CCCC2)ccc1Cl)C1=COCCO1 | 8.4 | 0.6 | 1.6 | -4.6 | -1.8 | 3.8
Cc1ccc(S(=O)(=O)N[C@H](C(=O)N2CCC(C(=O)N[C@@H](CC(=O)O)C(=O)O)CC2)C(C)C)cc1 | -3.5 | -3.1 | 2.2 | 3.9 | -3.2 | 0.9
CC1CCN(S(=O)(=O)c2nnc(NC(=O)c3ccccc3Br)s2)CC1 | 3.3 | 8.7 | 5.2 | 3.1 | 2.8 | 27.8*
COc1ccc(C(=O)N(CCc2ccccc2)Cc2ccccc2)cc1S(=O)(=O)N1CCOCC1 | 26.8* | 0.9 | -0.4 | 1.4 | 2.3 | 3.8
CCOc1ccccc1NC(=O)CCCNC(=O)c1ccc(Cl)cc1 | 4.9 | -0.4 | 6.0 | -6.6 | 3.1 | 4.0
CCN(CC)C(=O)CSc1nc2c(sc(=S)n2CC)c(=O)n1-c1ccccc1 | 7.9 | 0.3 | 8.7 | 7.2 | -2.8 | 5.1
CC(C)(C)OC(=O)NCC1CCC(C(=O)NC[C@H](CC(=O)O)c2ccc(Cl)cc2)CC1 (stereo partly drawn) | -3.8 | -7.1 | -4.0 | -3.7 | 0.1 | -2.3
C#CCOCCOCCOCCNc1nc(N2CCN(C(=O)CCCCCCCCCCNC(=O)[C@H](CCCN=C(N)N)n3cc(C[C@@H](C)CC)nn3)CC2)nc(N2CCN(C(=O)CCCCCCCCCCNC(=O)[C@@H]([C@H](C)CC)n3cc(CCCCCN)nn3)CC2)n1 | 14.9 | . | . | . | . | .
CCN(CC)c1ccc2c(-c3ccc(S(=O)(=O)O)cc3S(=O)(=O)[O-])c3ccc(=[N+](CC)CC)cc-3oc2c1 | 172.8* | -18.9 | + | + | -23.1 | 174.4*
NC(=O)c1c(NC(=O)c2ccco2)sc2c1CCC2 | 6.9 | 0.7 | 3.7 | -2.9 | -1.2 | -1.6
Cc1cccc(NC(=O)C2CCCN(S(=O)(=O)c3ccc4[nH]c(=O)ccc4c3)C2)c1 (stereo not drawn) | 3.6 | 1.8 | 5.0 | -8.0 | 1.8 | 3.2
Cc1ccc(CS/C(Nc2ccccc2C)=C(\C#N)C(=O)NCc2ccco2)c(C)c1 | 28.2* | -6.4 | 1.0 | -10.5 | 9.0 | -1.7
CC(NC(=O)CSc1n[nH]c(=O)[nH]c1=O)C1CC2CCC1C2 (stereo not drawn) | 0.2 | -0.1 | 4.7 | -3.0 | -4.2 | 26.9*
O=S(=O)(NCCCc1ccccc1)c1ccc(F)c(F)c1 | 28.9* | -4.2 | -3.3 | 14.9 | -2.0 | 35.9*
CC(NC(=O)C(=O)NCCc1c[nH]c2ccccc12)c1ccccc1 (stereo not drawn) | 3.0 | -1.2 | 9.7 | -6.7 | -6.1 | 13.3
SMILES | pPAFAH FP inh | DAGLB inh | PAFAH1B3 FP inh | PAFAH2 inh | ATG4B inh | PAFAH1B2 inh
COc1ccc(Cn2nnnc2CN(Cc2cc3cc(C)ccc3[nH]c2=O)C2CCCC2)cc1 | 1.8 | -0.8 | 3.4 | 3.7 | -9.7 | 25.8*
CN1C(=O)CS/C1=N\NC(=O)COc1cccc2cccnc12 | 1.6 | 2.5 | 1.1 | 3.9 | -7.5 | 2.6
COc1ccccc1NC(=O)c1cc2c(CO)cnc(C)c2oc1=Nc1cccc(C(N)=O)c1 | 24.6* | -0.6 | 9.1 | 6.9 | -7.3 | 1.1
CC1C2(C)OC(=N)C(C#N)(C(C)O2)C1(C#N)C#N (stereo not drawn) | 3.9 | 0.6 | 59.6* | 75.4* | 0.2 | 52.6*
N#Cc1c(Cl)nc(N/N=C/c2ccccc2)c(Cl)c1Cl | 28.8* | 1.1 | 1.0 | -0.2 | 1.8 | -0.3
Cc1ccc(S(=O)(=O)Nc2ccc(S(=O)(=O)NCC3CCCO3)cc2)cc1 (stereo not drawn) | 2.9 | 1.2 | 1.5 | 1.2 | -8.9 | 42.9*
CC(=O)NC(Cc1ccccc1)C(=O)OCC(=O)c1ccc(F)cc1 (stereo not drawn) | 1.3 | -0.9 | -1.5 | -5.5 | -2.2 | 2.1
Cc1ccc(C(=O)Nc2ccc3c(c2)OCO3)cc1S(=O)(=O)N1CCOCC1 | -1.6 | 2.7 | -2.7 | 4.4 | -7.6 | 1.8
C[C@H](CO)N1C[C@H](C)[C@@H](CN(C)C(=O)Nc2ccc(C(F)(F)F)cc2)Oc2c(NS(=O)(=O)c3cccs3)cccc2C1=O | 11.9 | 5.4 | 1.7 | 2.3 | -8.4 | 25.1*
CCOc1ccc2[nH]c3c(=O)n(CCc4ccc(OC)cc4)cnc3c2c1 | 5.8 | 0.2 | -5.7 | 4.0 | 5.2 | -2.6
Cc1cccc(OCC(=O)Nc2nnc(S(=O)(=O)N3CCC(C)CC3)s2)c1 | 0.9 | 6.7 | 4.4 | 0.9 | -6.8 | 27.2*
O=C(Cn1c(=O)oc2ccccc21)Nc1ccc(Br)cc1 | -5.4 | -4.6 | 7.5 | -1.6 | -3.5 | -1.1
CCCCCCCCCCCCCCCC[n+]1ccc(C(N)=O)cc1 | 13.5 | 3.9 | -1.1 | 8.6 | 32.7 | -0.2
O=C(Nc1ccc(S(=O)(=O)Nc2ncccn2)cc1)C12CC3CC(CC(Cl)(C3)C1)C2 | 13.2 | 1.4 | 10.3 | 5.8 | -2.2 | 29.7*
CCOc1ccc(NS(=O)(=O)c2ccc(SC)cc2)cc1 | 33.7* | -3.0 | 3.6 | -5.9 | -1.7 | -0.7
CCCCCCNC(=O)O[C@H]1C[C@H](C(=O)OC)[C@H](C(=O)OC)C2CN(S(=O)(=O)c3ccc(C)cc3)C[C@@]21O (stereo partly drawn) | . | -4.3 | . | . | . | .
CCN(CC)S(=O)(=O)c1ccc(OC)c(NC(=O)c2cc(C)on2)c1 | -1.9 | -0.9 | 8.7 | -3.5 | 7.5 | -1.5
CCOc1cc(/C=C/C(=O)OCC(=O)NCc2ccco2)cc(Cl)c1OC | 3.9 | -2.7 | 0.1 | 15.1 | 2.4 | 2.0
C[N+](C)(C)c1ccc(/C=N/Nc2nc(Cl)c(C#N)c(Cl)c2Cl)cc1 | 19.1 | -0.5 | 9.0 | 3.7 | 16.5 | 1.1
Cc1nn(CC(=O)OCC(=O)NC(C)c2ccccc2)c(C)c1[N+](=O)[O-] (stereo not drawn) | 1.8 | -0.1 | -1.6 | 4.0 | 7.6 | 1.3
COc1ccccc1Nc1nnc(SCC(=O)NC2CC2)s1 | -2.6 | 0.0 | -0.3 | 3.8 | 2.0 | 2.4
